Holding throughout (test): protein-binding microarray (PBM); PBM: ~300 nM protein, 6 mM HEPES pH 7.8, 80 mM KCl, 0.5 mM EDTA, 0.5 mM EGTA, 6% glycerol, 35 ng/ul poly-dIdC, 1% milk, 1 h, room temperature; Ap Aiptasia and Nv Nematostella (sea anemones) / Co Capsaspora / Aq Amphimedon (sponge) / Dm Drosophila / Hu human; RHD is the Rel homology domain; high values mean tight binding
Conditions in all cases: dsDNA, one strand shown

In one test the target is T1, GST-Ap-NF-kB RHD (Exaiptasia pallida (Aiptasia), UniProt A0A913YAJ5 2-422).
T1 sequence: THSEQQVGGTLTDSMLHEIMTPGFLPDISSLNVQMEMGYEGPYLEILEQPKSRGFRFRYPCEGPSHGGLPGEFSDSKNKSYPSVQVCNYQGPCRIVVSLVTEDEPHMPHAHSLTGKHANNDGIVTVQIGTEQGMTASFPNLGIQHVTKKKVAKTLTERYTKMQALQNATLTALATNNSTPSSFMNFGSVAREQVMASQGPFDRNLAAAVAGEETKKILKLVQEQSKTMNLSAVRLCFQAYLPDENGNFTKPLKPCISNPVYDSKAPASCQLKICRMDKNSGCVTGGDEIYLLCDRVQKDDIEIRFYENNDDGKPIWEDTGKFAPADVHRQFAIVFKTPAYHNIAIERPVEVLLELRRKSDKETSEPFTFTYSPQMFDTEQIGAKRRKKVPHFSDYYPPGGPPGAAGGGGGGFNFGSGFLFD

Test [1] deals with T2, GST-Nv-NF-kB (Cys allele) (Nematostella vectensis, UniProt E5G601 2-411).
T2 sequence: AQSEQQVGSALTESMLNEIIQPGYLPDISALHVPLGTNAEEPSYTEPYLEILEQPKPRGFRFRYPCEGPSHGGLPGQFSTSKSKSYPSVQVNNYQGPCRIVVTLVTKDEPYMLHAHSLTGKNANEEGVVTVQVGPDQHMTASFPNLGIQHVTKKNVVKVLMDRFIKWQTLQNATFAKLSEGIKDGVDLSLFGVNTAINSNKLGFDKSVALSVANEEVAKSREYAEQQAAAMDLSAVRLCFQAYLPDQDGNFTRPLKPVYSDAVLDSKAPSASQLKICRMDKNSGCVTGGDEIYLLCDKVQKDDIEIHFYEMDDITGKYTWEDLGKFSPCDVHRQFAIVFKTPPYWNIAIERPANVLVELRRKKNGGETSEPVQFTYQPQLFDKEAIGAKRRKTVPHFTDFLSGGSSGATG

The target of another test is T3, GST-Co-NF-kB (Capsaspora owczarzaki, UniProt F1ARL5 200-546).
T3 sequence: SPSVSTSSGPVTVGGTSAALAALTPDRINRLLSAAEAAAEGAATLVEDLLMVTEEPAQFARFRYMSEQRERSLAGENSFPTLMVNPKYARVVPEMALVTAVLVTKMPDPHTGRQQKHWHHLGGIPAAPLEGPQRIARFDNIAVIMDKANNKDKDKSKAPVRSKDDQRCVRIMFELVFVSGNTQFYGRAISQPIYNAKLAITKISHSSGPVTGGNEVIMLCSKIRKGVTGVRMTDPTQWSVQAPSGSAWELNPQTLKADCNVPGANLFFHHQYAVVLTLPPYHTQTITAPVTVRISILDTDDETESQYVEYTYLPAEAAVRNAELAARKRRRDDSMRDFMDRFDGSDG

A further test addresses T4, GST-Dm-Relish (Drosophila melanogaster, UniProt Q94527 99-473).
T4 sequence: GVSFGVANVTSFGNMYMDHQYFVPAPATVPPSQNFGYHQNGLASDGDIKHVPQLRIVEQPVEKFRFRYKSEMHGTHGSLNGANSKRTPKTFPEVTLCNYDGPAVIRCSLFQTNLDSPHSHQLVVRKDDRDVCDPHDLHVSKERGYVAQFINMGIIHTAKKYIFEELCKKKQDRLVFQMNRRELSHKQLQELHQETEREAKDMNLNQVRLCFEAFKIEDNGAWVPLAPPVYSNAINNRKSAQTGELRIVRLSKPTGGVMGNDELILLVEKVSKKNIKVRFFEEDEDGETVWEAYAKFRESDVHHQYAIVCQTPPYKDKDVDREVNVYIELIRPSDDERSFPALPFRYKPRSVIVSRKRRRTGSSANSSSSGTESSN

In the next test the target is T5, GST-Aq-NF-kB (Amphimedon queenslandica, UniProt A9Y5G7 2-389).
T5 sequence: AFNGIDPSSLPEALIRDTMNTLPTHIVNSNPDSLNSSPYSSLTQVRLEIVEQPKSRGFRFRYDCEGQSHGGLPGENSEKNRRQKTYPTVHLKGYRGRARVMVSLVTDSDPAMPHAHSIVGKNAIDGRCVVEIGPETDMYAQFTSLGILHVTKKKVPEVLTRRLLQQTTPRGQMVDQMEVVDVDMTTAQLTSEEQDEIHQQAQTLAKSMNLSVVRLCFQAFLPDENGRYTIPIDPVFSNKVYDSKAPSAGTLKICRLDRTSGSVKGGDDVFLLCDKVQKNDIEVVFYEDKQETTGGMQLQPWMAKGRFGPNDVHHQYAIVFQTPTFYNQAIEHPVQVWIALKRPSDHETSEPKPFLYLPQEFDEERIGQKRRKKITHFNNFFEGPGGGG

As to “CCGATTAACATCAGATTTCCCACTGATGTTAATCGGGTCTTGATTCGCTTGACGCTGCTG”, the binding signal in the test with GST-Ap-NF-kB RHD stood at 1.83 z-score; in test [1] it was 3.74 z-score; in the test with GST-Co-NF-kB, 3.15 z-score; in the test with GST-Dm-Relish, 2.02 z-score; with GST-Aq-NF-kB, 2.32 z-score.
Taken in the same sequence, the figures for “CCGATTAACATCACGGGATTTCCTGATGTTAATCGGGTCTTGATTCGCTTGACGCTGCTG” were 4.81 z-score, 4.51 z-score, 1.37 z-score, 7.57 z-score and 6.62 z-score.
The corresponding values for “CCGATTAACATCAAATTCCCAGATGATGTTAATCGGGTCTTGATTCGCTTGACGCTGCTG” are 2.43 z-score, 3.57 z-score, 3.87 z-score, 3.52 z-score and 2.42 z-score.
Taken in the same sequence, the figures for “CCGATTAACATCAGGGGGCAAGATGATGTTAATCGGGTCTTGATTCGCTTGACGCTGCTG” were 2.07 z-score, 2.14 z-score, 2.69 z-score, 1.01 z-score and 2.76 z-score.
In the case of “CCGATTAACATCAGGGGGATGTATGATGTTAATCGGGTCTTGATTCGCTTGACGCTGCTG”, the binding signal in the test with GST-Ap-NF-kB RHD was determined as 4.97 z-score; in test [1], 4.88 z-score; in the test with GST-Co-NF-kB it was 4.13 z-score; with GST-Dm-Relish, 4.17 z-score; with GST-Aq-NF-kB, 4.11 z-score.
Turning to “CCGATTAACATCAGGGAACTACATGATGTTAATCGGGTCTTGATTCGCTTGACGCTGCTG”, the binding signal in the test with GST-Ap-NF-kB RHD worked out at 1.52 z-score; in test [1], 1.1 z-score; with GST-Co-NF-kB, 1.62 z-score; with GST-Dm-Relish, 8.31 z-score; with GST-Aq-NF-kB, 2.44 z-score.
Taken in the same sequence, the figures for “CCGATTAACATCACTTCCCCCCATGATGTTAATCGGGTCTTGATTCGCTTGACGCTGCTG” were 4.7 z-score, 4.18 z-score, 8.31 z-score, 3.34 z-score and 3.86 z-score.
Take “CCGATTAACATCAAACAATTCCCTGATGTTAATCGGGTCTTGATTCGCTTGACGCTGCTG”: the binding signal is 3.25 z-score with GST-Ap-NF-kB RHD; 5.26 z-score in test [1]; 3.45 z-score with GST-Co-NF-kB; 1.6 z-score in the test with GST-Dm-Relish; 4.85 z-score in the test with GST-Aq-NF-kB.
Taken in the same sequence, the figures for “CCGATTAACATCAGGGGGGGCACTGATGTTAATCGGGTCTTGATTCGCTTGACGCTGCTG” were 4.77 z-score, 3.1 z-score, 4.2 z-score, 4.97 z-score and 4.76 z-score.
For the sequence “CCGATTAACATCACGGGGGGTAATGATGTTAATCGGGTCTTGATTCGCTTGACGCTGCTG”, the binding signal with GST-Ap-NF-kB RHD came to 4.02 z-score; in test [1], 2.73 z-score; with GST-Co-NF-kB, 6.28 z-score; with GST-Dm-Relish it was 3.64 z-score; with GST-Aq-NF-kB it was 3.77 z-score.
The corresponding values for “CCGATTAACATCAGGGGGGGTCATGATGTTAATCGGGTCTTGATTCGCTTGACGCTGCTG” are 3.99 z-score, 2.96 z-score, 3.31 z-score, 3.85 z-score and 3.54 z-score.
Taken in the same sequence, the figures for “CCGATTAACATCACCACTTTCCCTGATGTTAATCGGGTCTTGATTCGCTTGACGCTGCTG” were 3.21 z-score, 4.07 z-score, 3.94 z-score, 1.32 z-score and 3.11 z-score.
For the sequence “CCGATTAACATCAAAAATCACCCTGATGTTAATCGGGTCTTGATTCGCTTGACGCTGCTG”, the binding signal in the test with GST-Ap-NF-kB RHD worked out at 2.67 z-score; in test [1] it was 2.98 z-score; in the test with GST-Co-NF-kB, 2.5 z-score; in the test with GST-Dm-Relish it was 7.81 z-score; with GST-Aq-NF-kB it was 3.84 z-score.
Regarding “CCGATTAACATCAGGGAATGTACTGATGTTAATCGGGTCTTGATTCGCTTGACGCTGCTG”, the binding signal with GST-Ap-NF-kB RHD was 2.21 z-score; in test [1], 3.28 z-score; with GST-Co-NF-kB, 2.29 z-score; with GST-Dm-Relish it was 7.08 z-score; in the test with GST-Aq-NF-kB it was 4.86 z-score.
In the case of “CCGATTAACATCAGGGGCGGGAATGATGTTAATCGGGTCTTGATTCGCTTGACGCTGCTG”, the binding signal is 2.87 z-score with GST-Ap-NF-kB RHD; 3.85 z-score in test [1]; 3.85 z-score with GST-Co-NF-kB; 2.49 z-score with GST-Dm-Relish; 4.18 z-score in the test with GST-Aq-NF-kB.
Take “CCGATTAACATCACGTAAATCCCTGATGTTAATCGGGTCTTGATTCGCTTGACGCTGCTG”: the binding signal with GST-Ap-NF-kB RHD amounted to 2.65 z-score; in test [1], 2.8 z-score; with GST-Co-NF-kB it was 1.01 z-score; with GST-Dm-Relish it was 7.13 z-score; in the test with GST-Aq-NF-kB it was 3.3 z-score.
Turning to “CCGATTAACATCAGGGATTTCTATGATGTTAATCGGGTCTTGATTCGCTTGACGCTGCTG”, the binding signal with GST-Ap-NF-kB RHD came out at 4.28 z-score; in test [1], 4.04 z-score; with GST-Co-NF-kB it was 1.22 z-score; in the test with GST-Dm-Relish it was 5.1 z-score; in the test with GST-Aq-NF-kB it was 4 z-score.
Consider “CCGATTAACATCAGGGAATGACCTGATGTTAATCGGGTCTTGATTCGCTTGACGCTGCTG”, for which the binding signal with GST-Ap-NF-kB RHD is 2.15 z-score; in test [1], 3.16 z-score; with GST-Co-NF-kB, 1.03 z-score; in the test with GST-Dm-Relish, 3.4 z-score; with GST-Aq-NF-kB it was 5.79 z-score.
